An excerpt weighted towards active compounds, which were near 7.4% of everything screened.
ELG1 genotox – genotoxicity induction in ELG1-luciferase HEK293T cells; Potency, µM (highest dose often 46 µM), for the others: at the highest dose activity change, positive = activation, hits mostly activators; AID 504466; HEK293T ELG1-luciferase reporter, luminescence, 16 h; actives 1.3% (n = 330,000); further: % of control where 0% means no effect; nearly all actives have a fitted effect of over 60% in size
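Cells (2,000/well) expressing the ELG1-luciferase fusion are dosed by pin tool and kept 16 hr at 37 °C, 5% CO2. Signal comes from ONE-Glo luciferase reagent after 30 min at room temperature.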
SMN2 splice enh – SMN2 splice variant enhancement. HEK293 SMN2-luciferase splicing reporter, luminescence, 30-36 h. Potency, µM (series often up to 46.1 µM), for inactives: at the top dose activity change, positive = activation, most hits filed as activators. actives 2.8% (n = 210,000); further: % of control where 0% means no effect; nearly all actives have a fitted effect of over 55% in size
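HEK293 cells carry an SMN2 […]–luciferase reporter in which exon 7 inclusion puts luciferase in frame. Cells were plated 10-12 h before compound addition, then incubated 30-36 h at 37C. ONE-Glo luminescence was read; sodium butyrate at 4.5 mM final served as control.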
KinaseGlo FLuc – counter-screen: inhibitors of Kinase-Glo firefly luciferase | Q27757 | Kinase-Glo luciferase, ATP luminescence, 8 min | Potency, µM (doses to about 38.3 µM), for the others: at the highest dose activity change, negative = inhibition, usual class: inhibitors | actives 0.28% (n = 200,000) | AID 1379; further: on the % scale 0 is the no-effect control and ±100 the full control effect; nearly all actives have a fitted effect of over 60% in size
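Compound is pinned into ATP-containing buffer (10 uM ATP, imidazole pH 7.2, 7 mM MgCl2). Kinase-Glo luciferase reagent is then added. Light output is recorded following an 8-min room-temperature incubation.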
Rab9 prom act – activates the Rab9 promoter; Huh7 Rab9 promoter-luciferase reporter, luminescence, 24 h; Potency, µM (doses to about 9.22 µM), for the others: at the highest dose activation, negative = inhibition, actives largely listed as activators; actives 2.8% (n = 320,000); AID 485297; further: % of control where 0% means no effect; nearly all actives have a fitted effect of over 60% in size
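Huh7 cells stably carrying a Rab9 promoter-luciferase reporter, 1500 cells per well in OP-MEM I with 10% FBS, treated with compound 24 hours at 37C. Luciferase activity read by luminescence after 10 minutes with Amplite reagent.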
FLuc counter – counter-screen for miR-21 project: firefly luciferase inhibitors or activators; P08659; purified FLuc, Km substrates, luminescence inhibition; Potency, µM (highest dose often 57.5 µM), inactives show at the top dose activity change, negative = inhibition, hits mostly inhibitors; actives 6.9% (n = 360,000); AID 588342;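 further: plate controls were vehicle for no effect and reference inhibitor for full effect; nearly all actives have a fitted effect of over 55% in size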
Target sequence (P08659 whole entry, looked up): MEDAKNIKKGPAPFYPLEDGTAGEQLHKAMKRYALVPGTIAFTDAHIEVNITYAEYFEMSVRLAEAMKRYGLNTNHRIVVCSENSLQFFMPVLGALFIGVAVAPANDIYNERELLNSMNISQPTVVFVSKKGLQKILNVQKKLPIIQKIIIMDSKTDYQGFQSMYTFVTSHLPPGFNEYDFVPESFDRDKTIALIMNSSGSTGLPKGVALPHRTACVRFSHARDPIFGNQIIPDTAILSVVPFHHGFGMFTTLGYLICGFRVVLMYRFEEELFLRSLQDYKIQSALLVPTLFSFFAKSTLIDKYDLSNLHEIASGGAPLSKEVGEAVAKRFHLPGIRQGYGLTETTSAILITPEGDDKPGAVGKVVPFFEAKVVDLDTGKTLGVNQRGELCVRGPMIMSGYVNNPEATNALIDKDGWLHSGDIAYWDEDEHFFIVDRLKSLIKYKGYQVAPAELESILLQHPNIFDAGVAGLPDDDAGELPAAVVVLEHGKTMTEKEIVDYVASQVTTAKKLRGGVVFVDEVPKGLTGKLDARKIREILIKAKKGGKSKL
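Biochemical qHTS of compounds, final roughly 60 µM downward over six points, against 10 nM purified firefly luciferase using Km concentrations of substrates (10 uM D-luciferin, 10 uM ATP) in Tris acetate pH 7.5 buffer; luminescence output.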
NPC1 prom act – activates the NPC1 promoter; Potency, µM (doses to about 9.22 µM), without a hit: at the highest dose activation, actives largely listed as activators; Huh7 NPC1 promoter luciferase reporter, 24 h; actives 2.4% (n = 320,000); further: % of control where 0% means no effect; nearly all actives have a fitted effect of over 60% in size
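Luciferase expression driven by the NPC1 promoter was measured in stably transfected Huh7 cells after a 24 h compound incubation, using a luciferase reagent and a luminescence read.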
The depositor's hits bear a star; ? = inconclusive; . = no result given; [ ] = remark or other dose. The call rests on the fitted dose curve; in most records, active means well fitted curve in the direction sought with a large enough effect; inconclusive means small, poorly fitted or top-dose-only effect, or another doubt; inactive means no such curve, though single readings can be large; an effect the other way counts as inactive or inconclusive. Potency means the concentration at half of the fitted maximal effect.

SMILES	ELG1 genotox	SMN2 splice enh	KinaseGlo FLuc	Rab9 prom act	FLuc counter	NPC1 prom act
CCOc1ccc2nc(SCc3ccc(OC)cc3)sc2c1	1%	-21%	3%	8%	13µM*	6%
COc1cc(OC)cc(C(=O)N2CCN(C(=O)COc3ccc4ccccc4c3)CC2)c1	1%	-12%	1%	3%	5.4µM*	9%
Clc1ccc2nc(-c3ccccc3)[nH]c2c1	.	.	11µM*	.	.	.
CCCS(=O)(=O)N1CCCC(C(=O)Oc2ccc(C)c(C)c2)C1 (centres undefined)	0%	.	.	-2%	0%	-7%
O=C(O)c1cccc(C[C@H](Br)C(=O)O)c1	.	0%[9.22 µM]	-2%[7.66 µM]	.	.	.
Cc1cccc(C)c1N1CCN(C(=O)N2CCCCC2)CC1	-14%	-9%	4%	1%	-2%	-7%
CC1CCN(CC(=O)Nc2ccc3c(c2)OCO3)CC1	6%	.	.	15%	-10%	12%
CCc1nnc(N/N=C/c2ccccc2F)n1N	0%	-36%	-3%	11%	5%	5%
COc1cccc(C(=O)COc2ccc(NC(=O)c3cccs3)cc2)c1	-19%	.	.	-1%	8.5µM*	4%
CCc1nnc(NC(=O)c2sc3nc4c(cc3c2N)CCCCCC4)s1	?	13µM*	2%	2.8µM*	4.8µM*	?
Cc1nn(-c2ccccc2)c(C)c1C(=O)OCC(=O)Nc1ccccc1	11%	.	.	?	9.5µM*	?
CN(C)S(=O)(=O)c1cccc(NC(=O)c2ccc(N3CCCC3=O)cc2)c1	0%	.	.	.	.	.
CCOC(=O)C1(CCc2ccccc2)CCN(C2Cc3ccccc3C2)CC1	-21%	.	-2%	?	15µM*	?
CCOC(=O)c1oc2nc3c(cc2c1N)CCCC3	?	.	.	1.4µM*	5.4µM*	1.4µM*
C=C1SC(=Nc2c(C)cc(C)cc2C)N(C(=O)c2sc3ccccc3c2Cl)C12CCCCC2	-7%	.	.	-5%	1%	-2%
O=C(O)c1ccc(NC2=Nc3cccc4cccc2c34)cc1	11%	.	.	1.6µM*	?	1.6µM*
COC(=O)c1sc(NC(=O)c2cc(-c3ccccc3)nc3ccccc23)c(C#N)c1C	-3%	-91%	0%	-30%	?	-33%
CC1(C)CC(=O)c2cc(OCC(=O)N3CCN(c4ccccc4F)CC3)ccc2O1	-11%	-17%	3%	-4%	0%	2%
Cc1ccc(S(=O)(=O)CCNC(=O)Cc2ccccc2)cc1	4%	10%	1%	-6%	3%	-4%
N#C/C(=C/c1cccc(O)c1)C(=O)NCc1ccc(Cl)cc1	10%	.	.	3%	-4%	11%
CCOC(=O)c1csc(N)c1-c1ccc([N+](=O)[O-])cc1	-2%	.	.	-5%	-11%	1%
Cc1ccccc1N=C1NC(=O)CS1	1%	-11%	14%	3%	0%	-3%
Cc1ccc(-c2nc3ccccc3o2)cc1NC(=O)c1ccc2c(c1)OCO2	7.3µM*	.	-6%	-4%	?	?
Cc1ccc(S(=O)(=O)N(C)CCCC(=O)NC(C)(C)C)cc1	-5%	-6%	-2%	0%	1%	-3%
Cc1ccc(/C=N/Nc2cc(C)nc(N3CCOCC3)n2)cc1	-3%	.	.	-2%	2.7µM*	-1%
SMILES	ELG1 genotox	SMN2 splice enh	KinaseGlo FLuc	Rab9 prom act	FLuc counter	NPC1 prom act
Cn1c(SCC(=O)Nc2ccc(N3CCOCC3)cc2)nnc1-c1ccccc1F	8%	.	.	12%	17µM*	7%
Cc1ccc(Nc2nc(=O)c3cccnc3s2)cc1	?	18%	-19%	2.5µM*	12µM*	3.2µM*
COc1ccc(/C=N\NC(=O)/C(=C\Nc2nccc(C)n2)NC(=O)c2ccccc2)cc1	0%	-7%	-20%	0%	15µM*	0%
O=C(c1cc(COc2c(F)cccc2F)on1)N1CCC(c2ccncc2)CC1	-7%	.	1%	-31%	-3%	-32%
Cn1c(CCN2CCOCC2)nc2cc(NC(=O)c3cccs3)ccc21	-1%	7%	2%	-4%	1%	-3%
Cc1ccc(-c2cc3nc(-c4ccc(Br)cc4)cc(N)n3n2)cc1	0%	-12%	3%	-2%	-19%	-1%
Cc1cc(O)c(C(=O)/C=C/c2ccccc2Br)c(=O)o1	12%	.	.	-18%	?	4%
O=C(/C=C/c1ccc(Cl)cc1)NC1CC2CCC1C2 (centres undefined)	?	3%	-2%	11%	24µM*	7%
O=C(CSc1nc2c([nH]c3ccccc32)c(=O)n1-c1ccccc1)Nc1ccc2c(c1)OCCO2	.	.	.	.	2%	.
O=C(Nc1cc(Cl)ccc1Cl)c1ccco1	3%	.	.	2%	-1%	-2%
Cn1cc(/C=C/C(=O)N2CCCC(C(=O)c3ccc(C(C)(C)C)cc3)C2)cn1 (centres undefined)	-4%	.	-3%	-1%	17µM*	0%
O=C1O/C(=C/c2ccccc2)c2ccccc21	-2%	9%	-6%	3%	12µM*	-3%
CN(c1cccc(NC(=O)COc2ccc(Cl)cc2Cl)c1)S(C)(=O)=O	8%	30%	1%	?	1.2µM*	29%
O=C(N=Nc1c(O)[nH]c2ccc([N+](=O)[O-])cc12)c1ccccc1Cl	0%	.	.	8%	-16%	14%
Cn1cc(Br)c(C(=O)N/N=C/c2cc3c(cc2Cl)OCO3)n1	?	.	.	?	6µM*	2.8µM*
COC(=O)C1C(=O)C=C(Nc2ccc(F)cc2F)CC1c1ccccc1 (centres undefined)	7%	-6%[1.84 µM]	1%	17%	-17%	15%
CCOC(=O)c1c(N2C(=O)Nc3ccccc3N2O)n[nH]c1-c1cccc(Cl)c1	-5%	-19%	-2%	15%	?	-8%
Cc1nc(C)c(C(=O)Nc2ncc([N+](=O)[O-])s2)o1	?	0.89µM*	?	?	1.9µM*	?
Nc1nccc(/C=C/c2ccc(Cl)cc2)n1	?	.	.	2.2µM*	6µM*	1.8µM*
O=C(O)CN1C(=O)/C(=C/c2ccccc2Br)Oc2ccccc21	-1%	.	.	4%	?	-3%
COc1cc2c(cc1NC(=O)c1ccccc1F)CCCC2	?	22µM*	-1%	?	11µM*	7%
Cc1cc(SCC(=O)Nc2nsc(-c3ccc(C(C)(C)C)cc3)n2)nc2ccccc12	.	14µM*	.	.	.	.
COc1ccc(C(=O)C2CCN(C(=O)Nc3ccc(C)cc3)CC2)cc1	-10%	.	.	14%	4.8µM*	10%
COC(=O)/C=C/c1ccc2c(c1)OCO2	7%	17%	-11%	-3%	?	-2%
COc1ccccc1/C=C/C=N/n1c(-c2ccc(F)cc2)n[nH]c1=S	0%	.	.	2%	?	3%
O=C(Nc1ccc(N2CCN(C(=O)c3ccccc3)CC2)cc1)c1ccc(Br)o1	-25%	-14%	0%	0%	1%	8%
N#Cc1cccc(NC(=O)CSc2nnc(-c3n[nH]c4ccccc34)o2)c1	20%	13µM*	2%	?	-15%	?
COc1ccc(C(=O)NCCn2cc(SCC(=O)NCc3ccco3)c3ccccc32)cc1	5%	-50%	1%	?	17µM*	20%
COc1cc(Nc2cc(C)nc3ncnn23)cc(OC)c1	23µM*	?	1%	1%	1%	-17%
Cc1ccc(NC(=O)c2ccc3c(O)c(S(=O)(=O)c4ccccc4)c(=O)[nH]c3c2)cc1Cl	.	.	.	.	11µM*	.

Screens (PubChem BioAssay)
